Most compounds without a hit are left out; they make up all but 6% or so of the library.
D3 ag = agonists of human D3 dopamine receptor; max activation, %; 410,000 compounds, 0.58% hits; D3R DiscoveRx beta-arrestin cells, luminescence, 90 min; AID 652048; P35462; in the data active = max activation above about 30%; also: 0% is about no effect
Target sequence (P35462 whole entry, looked up): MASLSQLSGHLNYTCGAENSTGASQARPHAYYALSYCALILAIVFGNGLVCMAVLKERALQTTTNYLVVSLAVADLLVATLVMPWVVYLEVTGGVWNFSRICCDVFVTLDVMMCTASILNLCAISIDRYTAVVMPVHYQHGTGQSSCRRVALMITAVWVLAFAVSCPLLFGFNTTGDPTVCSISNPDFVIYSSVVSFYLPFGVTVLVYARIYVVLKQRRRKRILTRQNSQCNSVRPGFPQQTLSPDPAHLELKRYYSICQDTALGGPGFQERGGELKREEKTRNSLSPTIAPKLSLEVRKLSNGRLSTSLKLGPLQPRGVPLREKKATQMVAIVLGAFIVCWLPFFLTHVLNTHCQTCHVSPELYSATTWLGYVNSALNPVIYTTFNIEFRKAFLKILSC
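Agonist mode: compounds and dopamine controls were applied to plated cells for 90 min at 37 degrees C after an overnight attachment at 1500 cells/well. Luminescent read-out followed 30 - 60 minutes at room temperature with DiscoveRx detection reagent.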
D1 antag = blocks dopamine activation of the human D1 receptor | HEK293 TREx D1 cells, calcium flux, dopamine EC80; hits give low values | AID 504652 | P21728 | 360,000 compounds, 3.2% hits | activity change, negative = inhibition, % at 10 µM; in the data active = activity change below about -30%; also: % is scaled to controls: 0 for no effect and ±100 for the full control effect
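Kinetic fluorescence of a calcium dye serves as the read-out. D1-expressing Hek293 Trex cells, induced overnight at 30 C, are exposed to compound for 180 s before an EC80 dopamine addition, then read 180 s further.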
D1 PAM = human D1 dopamine receptor positive modulation. HEK293 TREx D1 cells, calcium flux, dopamine EC20 potentiation. P21728. AID 504651. 360,000 compounds, 0.036% hits. potentiation, % at 10 µM; in the data active = potentiation above about 30%; also: 0% is about no effect
D3 antag = blocks the human D3 dopamine receptor | P35462 | D3R cells, DiscoveRx beta-arrestin luminescence, antagonist mode; hits give low values | max response, negative = inhibition, % | 360,000 compounds, 2.5% hits | AID 652054; in the data active = max response below about -50%; inconclusive = no clear call, values can overlap the other calls; also: % is scaled to controls: 0 for no effect and ±100 for the full control effect
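Cells plated overnight at 1500 cells/well, then exposed to library compounds with dopamine controls for 90 minutes at 37 degrees C. DiscoveRx reagent added for 30–60 minutes at room temperature; luminescence read, quantitative HTS format.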
D1 ag = activates the human D1 dopamine receptor | HEK293 T-REx D1 cells, calcium flux, agonist mode | P21728 | 360,000 compounds, 1% hits | AID 504660 | activation, % at 2 µM; in the data active = activation above about 30%; also: 0% is about no effect
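Tetracycline-induced HEK293 TREx D1 cells, force-coupled to calcium signalling, were dye-loaded with a no-wash calcium kit. Compound was pin-added after a 10 s baseline. Fluorescence was read kinetically at 1 cycle/s for 180 s, with calcium rises flagged as agonism.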
* hit, by the source's call; ? = inconclusive; nt = not tested or not shown.

SMILES	D3 ag	D1 antag	D1 PAM	D3 antag	D1 ag
CCN(CC)c1ccc(CNCCc2ccc(F)cc2)cc1	-7	4	1	-4	64*
C=CCn1c(O)c(C=Nc2ccc(N(CC)CC)cc2)c(=O)[nH]c1=O	10	-5	-4	17	31*
COc1ccccc1CN1CCNCC1	-5	nt	nt	-6	nt
O=[N+]([O-])c1cccc(CN2CCN(Cc3ccc(Br)cc3)CC2)c1	-7	-24	-5	-102*	-1
CC1=C(N2CC2)C(=O)C(CO)=C(N2CC2)C1=O	-36	nt	nt	-96*	nt
CC(=O)[C@H]1CC[C@H]2[C@@H]3CC[C@@H]4C[C@H](O)CC[C@]4(C)[C@H]3CC[C@]12C	-7	nt	nt	nt	nt
CCN(CC)c1ccc(/C=C/[N+](=O)[O-])cc1	-2	-19	-3	-14	254*
COc1cc2nc(CN3CC=C(c4ccccc4)CC3)[nH]c(=O)c2cc1OC	5	nt	nt	22	nt
Cc1cccc2sc(NC(=O)c3cccn(Cc4ccccc4)c3=O)nc12	-7	nt	2	nt	4
CNCC(=O)c1ccccc1	-42	nt	nt	-51*	nt
Cc1cccc(Cn2cccc(C(=O)Nc3nnc(C)s3)c2=O)c1	-8	nt	0	nt	-1
CC1(C)[C@H](C=C(Cl)Cl)[C@H]1C(=O)OCc1c(F)c(F)cc(F)c1F	12	nt	nt	nt	nt
O=c1[nH]c2ccccc2n1C1CCN(C(CCc2ccccc2)c2nnnn2-c2ccc3c(c2)OCCO3)CC1 (stereo not drawn)	36*	nt	nt	98	nt
CC1(C)CC(=O)C2=C(C1)NC(=O)C21C(C(=O)OC(C)(C)C)=C(N)Oc2ccc(Br)cc21 (stereo not drawn)	31*	5	8	30	5
Cc1ccccc1-n1c(O)c(/C=C2/C(c3ccccc3)=Nc3ccccc32)c(=O)[nH]c1=O	-3	-50*	-5	-5	14
COC(=O)C(O)(c1ccc(NC(=S)NC(=O)c2ccc(Cl)cc2Cl)c(C)c1)C(F)(F)F (stereo not drawn)	3	-52*	-12	?	46*
CC(C)[C@H]1C(=O)O[C@H](C(C)C)C(=O)N(C)[C@@H](C(C)C)C(=O)O[C@H](C(C)C)C(=O)N(C)[C@@H](C(C)C)C(=O)O[C@H](C(C)C)C(=O)N1C	3	-33*	-3	-27	53*
Nc1ccc2cc(Br)ccc2c1	-3	-31*	-3	-16	1
CN1CC[C@]23c4c5ccc(O)c4O[C@H]2[C@@H](O)CC[C@H]3[C@H]1C5	0	nt	nt	nt	nt
Cc1cc(C)cc(-n2c(/C=C/c3cccc(F)c3)nc3ccccc3c2=O)c1	4	6	0	nt	-3
BrCCc1ccccc1	-92	nt	-2	-99*	1
CCOC(=O)[C@]12Cc3c(cc(OC)c(OC)c3OC)[C@H]1N(C)C(=O)c1ccccc12	-4	nt	nt	-63*	nt
CCCC12CN3CC(C)(CN(C1)C3c1ccccn1)C2=O (stereo not drawn)	6	-1	3	nt	1
CCOP(=O)(OCC)OCC	-90	nt	0	-110*	-1
CC(=O)O[C@H]1CC[C@@]2(C)C(=CC(=O)C3C2CC[C@@]2(C)C3C[C@H](OC(C)=O)[C@@H]2OC(C)=O)C1 (stereo partly drawn)	2	nt	nt	12	nt
SMILES	D3 ag	D1 antag	D1 PAM	D3 antag	D1 ag
ClC1=C(Cl)C2(Cl)C(CBr)CC1(Cl)C2(Cl)Cl (stereo not drawn)	-12	nt	nt	nt	nt
Cc1ccc(-n2c(O)c(C=NCc3ccccn3)c(=O)[nH]c2=S)cc1	6	2	-2	23	1
COc1cccc(N2CCN(Cc3ccc(Cl)cc3)CC2)c1	-39	23	-2	-94*	11
CCCC[N+]12C3C[C@H](C4[C@H](O)[C@]5(C[C@@H]41)c1ccccc1N(C)[C@@H]35)[C@H](CC)[C@H]2O (stereo partly drawn)	-12	7	3	-2	-1
O=C(c1ccc(C(F)(F)F)cc1)C1CCCN(C2CCSCC2)C1 (stereo not drawn)	-18	-15	1	-57*	2
COc1ccc2c(c1)C1OCCNC1CC2 (stereo not drawn)	9	nt	nt	?	nt
CNC(=O)c1cccn(Cc2ccc(C(F)(F)F)cc2)c1=O	1	1	-3	13	6
F/C(COc1ccc2c(c1)[nH]c1ccccc12)=C1/CN2CCC1CC2	-14	nt	nt	nt	nt
CCOc1ccc(CNCCc2ccc3c(c2)OCO3)cc1	-5	-8	-8	-86*	30*
CCOC(=O)[C@]12Cc3c(cc(OC)c(OC)c3OC)[C@H]1N(CCC(=O)OC)C(=O)c1ccccc12	-11	nt	nt	0	nt
CN1CCN(c2ccc([N+](=O)[O-])c(NCC3CCCO3)c2)CC1 (stereo not drawn)	44*	-5	-1	0	5
CNC(=O)N(C)c1ccc(C(O)(C(=O)OC)C(F)(F)F)cc1 (stereo not drawn)	2	-17	-2	22	6
Cc1ccc(C2CC3CCC(C2)N3Cc2ccccc2F)cc1 (stereo not drawn)	-9	-11	-5	-82*	2
Oc1cc[c]([Hg][Cl])cc1	-30	nt	nt	nt	nt
COc1cccc(N2CCN(Cc3cccc(Cl)c3)CC2)c1	-59	-3	7	-74*	1
OC(O)C(Cl)(Cl)Cl	-8	nt	nt	nt	nt
Cn1c(CCCC(=O)O)nc2cc(N(CCCl)CCCl)ccc21	-13	nt	nt	nt	nt
O=C1NC(=O)N(c2ccccc2F)C(=O)/C1=C/c1ccc(Sc2nc3ccccc3[nH]2)o1	-2	-10	5	-14	116*
C=CCN1C(=O)/C(=C/c2ccc(N3CCOCC3)o2)C(=O)NC1=S	7	-1	-2	17	119*
CN1CCN(c2ccc([N+](=O)[O-])c(N)c2)CC1	2	15	-2	-25	6
CCOC(=O)[C@]12Cc3cc(Cl)ccc3[C@H]1N(C1CCCCC1)C(=O)c1ccccc12	-9	nt	nt	-80*	nt
COC(=O)C(Cl)C(=O)OC	4	nt	nt	nt	nt
CC1=CC2/C=C(\C)CCC(O)C(O)/C=C/C(=O)C23C(=O)NC(CC(C)C)C3C1C (stereo not drawn)	-12	21	-3	-74*	-3
C/C=C1\CN2[C@H]3C[C@@]45c6ccccc6N(C)[C@H]4[C@@H]2CC1C3[C@H]5O (stereo partly drawn)	-56	nt	nt	-63*	nt
Cc1ccc(-n2c(/C=C/c3ccc(Br)s3)nc3ccccc3c2=O)cc1C	4	38	-2	nt	3
SMILES	D3 ag	D1 antag	D1 PAM	D3 antag	D1 ag
CN(C)c1ccc(C=C(C#N)C#N)cc1	-1	-20	-3	-10	21
COc1ccccc1N1CCN(Cc2ccc(SC)cc2)CC1	-20	-27	-6	-107*	3
CCCCCCCCCCCCCCCC[N+](C)(C)C	3	-24	-6	14	31*
CC(C)Oc1cccnc1N(C)C1CCN(Cc2ccccc2)CC1	0	nt	nt	-95*	nt
COc1ccc(CC2c3cc(OC)c(OC)cc3CCN2C)cc1OC (stereo not drawn)	0	-15	-6	5	2
O=C(c1cc(F)ccc1F)C1CCCN(Cc2cccc(Cl)c2)C1 (stereo not drawn)	-7	-1	-4	-79*	5
